Reference: PubChem BioAssay (EPA / NIEHS)
Values joined by “and” are separate entries in the source; they are usually repeats but may differ in a detail not shown here. Equal values may be shown once. A structure can be active in one record and inactive in another. Active and inactive are the calls of the source. Rule for the calls: active = hit-call score of the fitted dose curve at least 0.9, where 1 is the maximum; inactive = score below 0.9.

How the values were obtained:
Details in all cases: mRNA level, 48 h; actives raise or lower the signal
[1] = read-out: Glutathione S-transferase M3 (GSTM3), GSTM3 (gene 2947); assay: LTEA_HepaRG_GSTM3: Life Technologies and Expression Analysis (LTEA) Assay for Glutathione S-transferase M3 (GSTM3) using HepaRG (AID 2283501)
Outline: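 Expression of GSTM3 is determined by qRT-PCR in human liver HepaRG cells treated 48 h with an 8-point half-log range from 100 uM in 0.5% DMSO.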

[2] = read-out: Heat shock 70 kDa protein 1 (HSPA1A), gene 3303; assay: LTEA_HepaRG_HSPA1A: Life Technologies and Expression Analysis (LTEA) Assay for Heat shock 70 kDa protein 1 (HSPA1A) using HepaRG (AID 2283502)
Outline: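 Differentiated human HepaRG cells in serum-free induction medium were exposed in duplicate for 48 h to eight concentrations (top 100 uM, half-log steps, 0.5% DMSO). HSPA1A mRNA was quantified by qRT-PCR, normalized to ACTB, GAPDH and POLR2A, and fitted bidirectionally against DMSO.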

[3] = read-out: Hypoxia-inducible factor 1-alpha (Homo sapiens) (UniProt Q16665); assay: LTEA_HepaRG_HIF1A: Life Technologies and Expression Analysis (LTEA) Assay for Hypoxia-inducible factor 1 (HIF1A) Trancription factor using HepaRG (AID 2283503);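 note: HIF1A transcript by TaqMan qRT-PCR normalized to ACTB GAPDH and POLR2A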
Outline: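 HepaRG, 48 h exposure, 8-pt half-log series from 100 uM, 0.5% DMSO vehicle, duplicates. Readout: HIF1A transcript by qRT-PCR (Fluidigm array), housekeeping-normalised. Bidirectional curve fit vs DMSO baseline.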

[4] = read-out: 3-Hydroxy-3-Methylglutaryl-CoA Synthase 2 (HMGCS2), HMGCS2 (gene 3158); assay: LTEA_HepaRG_HMGCS2: Life Technologies and Expression Analysis (LTEA) Assay for 3-Hydroxy-3-Methylglutaryl-CoA Synthase 2 (HMGCS2) using HepaRG (AID 2283504)
Outline: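 This steatosis marker was read as HMGCS2 mRNA change in HepaRG cells treated 48 h with up to 100 uM chemical. Normalisation used housekeeping genes; activity in either direction was fitted relative to 0.5% DMSO vehicle.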

HGF (gene 3082) = assay: LTEA_HepaRG_HGF: Life Technologies and Expression Analysis (LTEA) Assay for Hepatocyte Growth Facto (HGF) using HepaRG (AID 2283505)
Outline: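 Using HepaRG monolayers kept in 0.5% DMSO, chemicals were tested in duplicate over eight half-log concentrations from 100 uM for 48 h. Endpoint: HGF mRNA change relative to DMSO, normalized to ACTB/GAPDH/POLR2A.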

[5] = read-out: Insulin Like Growth Factor 1 (IGF1), IGF1 (gene 3479); assay: LTEA_HepaRG_IGF1: Life Technologies and Expression Analysis (LTEA) Assay for Insulin Like Growth Factor 1 (IGF1) using HepaRG (AID 2283506)
Outline: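 Differentiated human HepaRG cells were dosed for 48 h in serum-free induction medium with 0.5% DMSO, eight half-log concentrations up to 100 uM, in duplicate. IGF1 mRNA was quantified by qRT-PCR normalized to ACTB, GAPDH, POLR2A; bidirectional fitting versus DMSO.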

[6] = read-out: Intercellular Adhesion Molecule 1 (ICAM1), ICAM1 (gene 3383); assay: LTEA_HepaRG_ICAM1: Life Technologies and Expression Analysis (LTEA) Assay for Intercellular Adhesion Molecule 1 (ICAM1) using HepaRG (AID 2283507)
Outline: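 Using the human liver line HepaRG, compounds are tested in duplicate over 48 h at concentrations up to 100 uM. Expression is determined by TaqMan qRT-PCR, normalized to endogenous controls, and analysed relative to 0.5% DMSO vehicle.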

[7] = read-out: Interleukin 6 (IL6), IL6 (gene 3569); assay: LTEA_HepaRG_IL6: Life Technologies and Expression Analysis (LTEA) Assay for Interleukin 6 (IL6) using HepaRG (AID 2283509)
Outline: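 HepaRG cells exposed in duplicate for 48 h to eight half-log concentrations, top 100 uM, in 0.5% DMSO serum-free induction medium. mRNA measured by qRT-PCR, normalized to ACTB, GAPDH and POLR2A. Bidirectional fit versus DMSO.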

[8] = read-out: Interleukin 6 Receptor (IL6R), IL6R (gene 3570); assay: LTEA_HepaRG_IL6R: Life Technologies and Expression Analysis (LTEA) Assay for Interleukin 6 Receptor (IL6R) using HepaRG (AID 2283510);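 for AC50: TaqMan qRT-PCR signal normalized to ACTB GAPDH and POLR2A housekeeping genes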
Outline: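 Differentiated human HepaRG cells, plated 48 h then switched to serum-free induction medium, were dosed in duplicate for 48 h at eight half-log concentrations up to 100 uM in 0.5% DMSO. IL6R mRNA quantified by qRT-PCR, normalized to ACTB/GAPDH/POLR2A; bidirectional fit versus DMSO.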

[9] = read-out: Potassium channel subfamily K member 1 (KCNK1), KCNK1 (gene 3775); assay: LTEA_HepaRG_KCNK1: Life Technologies and Expression Analysis (LTEA) Assay for Potassium channel subfamily K member 1 (KCNK1) using HepaRG (AID 2283511)
Outline: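 Differentiated HepaRG cells, 48 h exposure in serum-free induction medium with 0.5% DMSO; 8 concentrations, half-log from 100 uM, duplicate. KCNK1 mRNA by qRT-PCR, normalized to ACTB, GAPDH, POLR2A; bidirectional fit vs DMSO.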

[10] = read-out: Keratin 19 (KRT19), KRT19 (gene 3880); assay: LTEA_HepaRG_KRT19: Life Technologies and Expression Analysis (LTEA) Assay for Keratin 19 (KRT19) using HepaRG (AID 2283512)
Outline: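 Readout is qRT-PCR of KRT19 mRNA, normalized to ACTB, GAPDH and POLR2A, from HepaRG cells treated 48 h with eight-point half-log dilutions topping at 100 uM. Activity in either direction is scored relative to 0.5% DMSO vehicle.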

[11] = read-out: Lipase C (LIPC), LIPC (gene 3990); assay: LTEA_HepaRG_LIPC: Life Technologies and Expression Analysis (LTEA) Assay for Lipase C (LIPC) using HepaRG (AID 2283514)
Outline: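 HepaRG cells, 48 h after plating, treated in duplicate for 48 h in serum-free induction medium over 8 half-log concentrations from 100 uM, 0.5% DMSO. LIPC mRNA by TaqMan qRT-PCR normalized to ACTB/GAPDH/POLR2A; bidirectional fit versus DMSO.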

[12] = read-out: Lipoprotein lipase (LPL), LPL (gene 4023); assay: LTEA_HepaRG_LPL: Life Technologies and Expression Analysis (LTEA) Assay for Lipoprotein lipase (LPL) using HepaRG (AID 2283515)
Outline: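 Differentiated HepaRG cells, plated 48 h, then exposed 48 h in serum-free induction medium to 8 concentrations (top 100 uM, half-log steps) in 0.5% DMSO, duplicate. LPL mRNA measured by qRT-PCR, normalized to ACTB, GAPDH and POLR2A.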

[13] = read-out: MicroRNA 122 (MIR122), gene 406906; assay: LTEA_HepaRG_MIR122: Life Technologies and Expression Analysis (LTEA) Assay for MicroRNA 122 (MIR122) using HepaRG (AID 2283516); note: the transcript read is the microRNA miR-122
Outline: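 Differentiated human HepaRG cells were exposed 48 h in serum-free induction medium to eight half-log concentrations (top 100 uM, 0.5% DMSO). Transcript level was measured by TaqMan qRT-PCR, normalized to ACTB, GAPDH and POLR2A, and fitted bidirectionally versus DMSO.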

[14] = read-out: matrix metalloproteinase-10 (MMP10), MMP10 (gene 4319); assay: LTEA_HepaRG_MMP10: Life Technologies and Expression Analysis (LTEA) Assay for matrix metalloproteinase-10 (MMP10) using HepaRG (AID 2283517)
Outline: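 Differentiated HepaRG cells in serum-free induction medium exposed 48 h in duplicate to 8-point half-log series up to 100 uM in 0.5% DMSO. mRNA quantified by qRT-PCR, normalised to ACTB, GAPDH, POLR2A; bidirectional fit versus DMSO.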

MYC, MYC (gene 4609) = assay: LTEA_HepaRG_MYC: Life Technologies and Expression Analysis (LTEA) Assay for MYC using HepaRG (AID 2283518)
Outline: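 Expression changes were scored by TaqMan qRT-PCR with ACTB, GAPDH and POLR2A normalization. Cultures in serum-free induction medium received duplicate 8-point concentration series, highest 100 uM, for 48 h; DMSO (0.5%) served as baseline.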

[15] = read-out: matrix metalloproteinase-3 (MMP3), MMP3 (gene 4314); assay: LTEA_HepaRG_MMP3: Life Technologies and Expression Analysis (LTEA) Assay for matrix metalloproteinase-3 (MMP3) using HepaRG (AID 2283519)
Outline: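 HepaRG cells (~100,000/well) in serum-free induction medium were dosed in duplicate for 48 h with an 8-point half-log series from 100 uM, 0.5% DMSO. MMP3 mRNA was quantified by Fluidigm TaqMan qRT-PCR, normalized to three housekeeping genes.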

[16] = read-out: Paternally Expressed 10 (PEG10), PEG10 (gene 23089); assay: LTEA_HepaRG_PEG10: Life Technologies and Expression Analysis (LTEA) Assay for Paternally Expressed 10 (PEG10) using HepaRG (AID 2283520)
Outline: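 Differentiated HepaRG cells, plated 48 h then switched to serum-free induction medium, were exposed in duplicate for 48 h to eight half-log concentrations topping at 100 uM in 0.5% DMSO. PEG10 mRNA was quantified by TaqMan qRT-PCR, normalised to ACTB, GAPDH and POLR2A.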

Measured: AC50

Hypoxia-inducible factor 1-alpha (Homo sapiens), sequence (Q16665 whole entry, looked up): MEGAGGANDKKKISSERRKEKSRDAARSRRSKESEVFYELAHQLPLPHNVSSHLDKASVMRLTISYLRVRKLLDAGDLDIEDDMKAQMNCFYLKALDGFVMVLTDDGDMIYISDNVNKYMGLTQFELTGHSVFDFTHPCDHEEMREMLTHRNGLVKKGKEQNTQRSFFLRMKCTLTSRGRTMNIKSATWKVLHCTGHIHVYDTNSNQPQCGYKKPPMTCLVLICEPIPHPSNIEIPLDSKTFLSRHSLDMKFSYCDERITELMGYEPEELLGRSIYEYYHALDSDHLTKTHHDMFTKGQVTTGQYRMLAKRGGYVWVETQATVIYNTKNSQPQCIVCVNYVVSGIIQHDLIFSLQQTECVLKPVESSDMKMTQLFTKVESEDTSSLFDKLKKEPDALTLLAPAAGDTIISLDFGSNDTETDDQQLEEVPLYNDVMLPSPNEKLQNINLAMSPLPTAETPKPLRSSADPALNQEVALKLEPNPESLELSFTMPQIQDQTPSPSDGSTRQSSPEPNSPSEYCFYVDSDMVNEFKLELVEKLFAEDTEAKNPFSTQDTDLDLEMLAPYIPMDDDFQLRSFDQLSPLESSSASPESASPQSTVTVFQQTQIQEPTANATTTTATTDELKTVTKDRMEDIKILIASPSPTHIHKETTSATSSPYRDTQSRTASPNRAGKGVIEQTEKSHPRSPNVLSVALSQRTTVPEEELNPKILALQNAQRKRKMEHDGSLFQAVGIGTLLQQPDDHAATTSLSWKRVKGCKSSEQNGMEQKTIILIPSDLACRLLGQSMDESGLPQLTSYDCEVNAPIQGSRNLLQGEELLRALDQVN

CCNc1nc(Cl)nc(NC(C)C)n1
active: [5] 50 µM | [10] 26.1 µM
inactive: all other assays above

CCCN(CCC)c1c([N+](=O)[O-])cc(S(N)(=O)=O)cc1[N+](=O)[O-]
inactive: [1] | [3] | [4] | HGF (gene 3082) | [5] | [6] | [8] | [9] | [10] | [11] | [12] | [13] | [14] | MYC, MYC (gene 4609)
active: [2] 70.7 µM and 75.6 µM and 50 µM | [3] 94.2 µM and 84.5 µM | [4] 54.1 µM and 73.4 µM | [5] 93.4 µM | [6] 94.8 µM and 85.4 µM | [7] 93.1 µM and 85.4 µM and 91 µM | [8] 68.4 µM and 70 µM | [9] 93.5 µM | [10] 93.8 µM and 72.5 µM | [12] 50 µM | [13] 95.7 µM | [14] 74.1 µM | MYC, MYC (gene 4609) 86.2 µM | [16] 96.3 µM and 41 µM and 7.55 µM

Cc1c(F)c(F)c(COC(=O)C2C(/C=C(\Cl)C(F)(F)F)C2(C)C)c(F)c1F (stereo not drawn)
active: [5] 69.4 µM
not listed: [15]
inactive: all other assays above

COC(=O)C=C(C)OP(=O)(OC)OC
not listed: [15]
inactive: all other assays above

CCOc1cc(Oc2ccc(C(F)(F)F)cc2Cl)ccc1[N+](=O)[O-]
inactive: [1] | [2] | [3] | [7] | [8]
active: [4] 41.9 µM | [5] 50 µM | [6] 50 µM | [9] 30 µM | [10] 33.8 µM | [11] 34.9 µM | [12] 21.4 µM | [13] 37 µM | [14] 50 µM | MYC, MYC (gene 4609) 28.4 µM | [16] 24.9 µM

O=C(Nc1ccccc1)Nc1ccnc(Cl)c1
active: [1] 80.4 µM | [2] 84.2 µM | [4] 28.6 µM | HGF (gene 3082) 78 µM | [5] 28.3 µM | [7] 93.9 µM | [8] 76.2 µM | [10] 28.1 µM | [11] 24 µM | [12] 81.8 µM | [16] 31.8 µM
inactive: [3] | [6] | [9] | [13] | [14] | MYC, MYC (gene 4609)

CCOC(=O)CC(SP(=S)(OC)OC)C(=O)OCC (stereo not drawn)
inactive: all assays above

N#CC(CCc1ccc(Cl)cc1)(Cn1cncn1)c1ccccc1 (stereo not drawn)
active: [2] 79.5 µM | [3] 73.7 µM | [4] 67.9 µM | HGF (gene 3082) 93.6 µM | [5] 50 µM | [6] 71.6 µM | [7] 80.2 µM | [9] 44.6 µM | [11] 65.9 µM | [12] 50 µM | [13] 66 µM | [14] 74.2 µM | MYC, MYC (gene 4609) 65.2 µM | [16] 9.92 µM
inactive: [1] | [8] | [10]

COc1cnc(OC)n2nc(NS(=O)(=O)c3c(OCC(F)F)cccc3C(F)(F)F)nc12
active: [2] 50 µM | [4] 31.8 µM | [5] 10.3 µM
inactive: all other assays above

CCCCOC(=O)c1ccccc1C(=O)OCCCC
not listed: [15]
inactive: all other assays above

COc1nc(NC(C)C)nc(NC(C)C)n1
active: [5] 66.2 µM | [10] 39.4 µM
inactive: all other assays above

CC(C)C1(C)N=C(c2nc3ccccc3cc2C(=O)O)NC1=O (stereo not drawn)
not listed: [15]
inactive: all other assays above
